PLK1 PBD inh: inhibitors of human PLK1 polo-box domain binding. Plk1 PBD binding of FITC phosphopeptide, fluorescence polarization. Potency, µM, without a hit: max response, negative = inhibition, most hits filed as inhibitors. AID 720504. 360,000 tested, 2.8% active; also: series mostly up to about 57 µM; nearly all actives have a fitted effect of over 65% in size
Target sequence (P53350 whole entry, looked up, the tested form may be a part): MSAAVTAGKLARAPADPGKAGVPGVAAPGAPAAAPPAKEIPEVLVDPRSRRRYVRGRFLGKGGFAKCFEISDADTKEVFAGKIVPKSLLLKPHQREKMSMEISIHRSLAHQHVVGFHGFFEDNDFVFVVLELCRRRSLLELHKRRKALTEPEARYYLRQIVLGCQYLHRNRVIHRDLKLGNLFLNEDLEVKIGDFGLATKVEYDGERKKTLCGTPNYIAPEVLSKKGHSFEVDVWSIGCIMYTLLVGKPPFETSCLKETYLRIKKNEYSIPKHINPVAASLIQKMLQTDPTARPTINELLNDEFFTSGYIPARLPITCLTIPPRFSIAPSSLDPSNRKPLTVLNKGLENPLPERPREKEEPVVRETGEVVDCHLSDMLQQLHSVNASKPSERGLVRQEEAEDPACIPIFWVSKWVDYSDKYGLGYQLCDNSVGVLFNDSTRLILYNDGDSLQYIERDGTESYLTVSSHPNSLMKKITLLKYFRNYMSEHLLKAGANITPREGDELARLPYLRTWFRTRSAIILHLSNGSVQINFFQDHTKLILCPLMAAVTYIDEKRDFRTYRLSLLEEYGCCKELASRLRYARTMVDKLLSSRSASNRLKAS
Sfp inh: blocks B. subtilis Sfp PPTase activity | Q9F4F7 | Biochemical Sfp PPTase activity, qHTS | Potency, µM, without a hit: largest response in the series, negative = inhibition, most hits filed as inhibitors | 310,000 tested, 3.5% active | AID 1490;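 also: the enzyme is Sfp with the accession as filed and its product quenches rhodamine fluorescence; 0% = enzyme reaction without inhibitor and -100% = no enzyme wells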
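Reaction rates are the 30-min fluorescence difference (ex 525, em 598 nm) in wells containing 15 nM Sfp, 5 uM rhodamine-CoA and 12.5 uM BHQ-2-YbbR at pH 7.6 with 10 mM MgCl2.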
VDR inh: inhibitors of human vitamin D receptor; VDR-SRC2-3 peptide fluorescence polarization, 2 h; Potency, µM, for the others: max response, negative = inhibition, usual class: inhibitors; P11473; 400,000 tested, 0.93% active
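Signal is fluorescence polarization, reporting how far test compounds block the interaction of VDR with the SRC2-3 coregulator peptide after a 2 h room-temperature incubation.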
ALOX12 inh: ALOX12 (human) lipoxygenase inhibition | P18054 | purified 12hLO, xylenol orange hydroperoxide absorbance | Potency, µM (doses to about 108 µM), for the others: at the top dose activity change, negative = inhibition, most hits filed as inhibitors | 580,000 tested, 1.1% active
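Purified human 12hLO at 150 nM in 25 mM Hepes, 0.01% Triton X-100, pH 7.0, preincubated 15 min at room temperature with compound. Reaction started with 40 uM arachidonic acid, 30 min at room temperature. Hydroperoxide measured by Fe-xylenol orange, 573/405 nm absorbance ratio.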
An asterisk follows results filed as active; ? = inconclusive; . = no result shown; ! = repeats disagree; [ ] = dose if it differs, or a comment. In the library only some 4.2% were active in any assay of this set; here they are far more common. Calls follow the shape of the dose curve; as a rule, active = well fitted curve in the direction sought with a large enough effect; inconclusive = small, poorly fitted or top-dose-only effect, or another doubt; inactive = no such curve, though single readings can be large; an effect the other way counts as inactive or inconclusive. Unless noted, % is scaled to controls: 0 for no effect and ±100 for the full control effect; potency is read from the fitted curve at half-maximal effect.

SMILES | PLK1 PBD inh | Sfp inh | VDR inh | ALOX12 inh
O=[N+]([O-])c1cccc(Oc2cnccn2)c1 | -2.4% | 15.0% | -2.8% | 7.1%
Cc1nnc(NC(=O)CSc2ccc(-c3cccnc3)nn2)s1 | -14.4% | 39.8µM* | -8.2% | -11.5%
O=C(NCc1ccc2c(c1)OCO2)c1cc2c(s1)CSC2 | -26.9% | -8.2% | -12.6% | 1.3%[57.4 µM]
NCCCC[C@H](N)c1nnc([C@H](CC(=O)O)NC(=O)C2CCNCC2)o1 | -2.8% | -9.3% | -18.4% | -1.0%
CCCC(=O)N1CC2(CCN(C)CC2)c2c(n(C)c3cc(OC)ccc23)[C@H]1CO | . | . | . | -13.1%
Cc1ccc(C(C)C)cc2c(C)ccc1-2 | -16.2% | -4.0% | -4.6% | -10.7%
CC(C)OC(=O)CSc1nc(N)c(C#N)c(-c2ccco2)c1C#N | ? | 56.2µM* | -2.7% | ?
CCCOC(=O)c1cc(-c2ccc(C=O)o2)ccc1Cl | -6.2% | -18.9% | -25.0% | -21.4%
CC1Cc2nc(SCC(=O)Nc3nccs3)n(Cc3ccccc3)c(=O)c2S1 (stereo not given) | -12.5% | 9.2% | 4.1% | 3.1%
CCc1cc2c(=O)c(-c3nc4ccccc4n3C)coc2c(CN2CCCCC2C)c1O (stereo not given) | 2.2% | 8.0% | 19.9% | 1.1%
COc1ccc(/C=C/C=N/NC(=O)COc2ccc(OC)cc2)cc1 | -13.1% | 3.5% | -2.9% | -2.4%
CCCN1CCN(CCCNC(=O)Cn2nc(C)n3c(cc4cc(F)ccc43)c2=O)CC1 | 29.9µM* | 20.5% | -13.8% | 30.1%
O=[N+]([O-])c1ccccc1S(=O)(=O)Oc1ccc(C(=S)N2CCOCC2)cc1 | 5.32µM* | -6.7% | -1.3% | -4.1%
Cc1ccc(C)c(C2NC(=O)c3ccccc3N2)c1 (stereo not given) | 0.1% | 8.0% | 1.6% | 6.1%
CC(=O)Oc1cccc(/C=N\NC(=O)C(=O)N/N=C/c2cccc(OC(C)=O)c2)c1 | -3.5% | . | -3.2% | 187.3%
COCCc1nc(CNC(=O)C(c2cccc(F)c2)N(C)C)no1 (stereo not given) | . | . | . | 19.4%
O=C(O)c1ccc(/C=N/N2CCN(C3c4ccccc4-c4ccccc43)CC2)cc1 | ? | ? | -14.1% | ?
CC(=O)OCCCNc1cc(SCc2ccco2)c2nonc2c1[N+](=O)[O-] | ? | 25.1µM* | 79.4µM* | ?
O=C(O)c1ccccc1SC1CC(=O)N(c2cccc3ccccc23)C1=O (stereo not given) | 29.9µM* | 15.8µM* | -20.4% | -15.7%
COc1ccc(N2CCN(C(=O)CN(c3cccc(Br)c3)S(C)(=O)=O)CC2)cc1 | -5.6% | 2.5% | -11.8% | -11.2%
O=C(O)C1=C[C@H](c2ccc(Br)cc2)C[C@H](OCCCCO)O1 | -15.1% | 3.1% | -8.0% | 35.5µM*
Cc1ccc(NC(=S)N(CCC(C)C)C(C)c2ccncc2)c(Cl)c1 (stereo not given) | -8.4% | 56.2µM* | -13.8% | 10.1%
O=C(Nc1ccc(F)c(Cl)c1)c1cccnc1 | 21.2µM* | 15.5% | ? | 7.5%
CCC(C)NC(=O)CSc1nc2ccc(N3CCOCC3)cc2c(=O)n1CCc1ccccc1 (stereo not given) | . | -14.6% | . | .
Cc1nn(C2CCS(=O)(=O)C2)c(C)c1C=O (stereo not given) | 3.36µM* | -6.9% | ? | 17.2%
SMILES | PLK1 PBD inh | Sfp inh | VDR inh | ALOX12 inh
Cc1cc(C)c(C(=O)COc2cccnc2[N+](=O)[O-])cc1C | ? | 56.2µM* | ? | 298.8%
COC(=O)c1sc(=S)n(-c2cccc(OC)c2)c1N | . | . | . | 12.6µM*
COc1ccc([C@@H]2CC=C(C(=O)O)[C@H](c3ccc(C)cc3)N2S(=O)(=O)c2ccccc2C)cc1 | -15.5% | . | 4.0% | 18.7%
O=C1CC(c2ccccc2)CC(=O)C1Sc1ccc(Cl)cc1 (stereo not given) | 21.2µM* | -6.9% | ? | ?
O=C(O)CO | . | -1.1% | 1.7% | ?
CC1=NN(c2ccccc2)C(=O)/C1=C\c1cc(C)n(-c2ccccc2)c1C | 3.8% | 9.3% | 7.0% | -9.8%
Oc1ccc2ccccc2c1/C=N/c1nc2c(s1)CCCC2 | 13.4µM* | -1.6% | 3.8% | ?
COc1cc(-c2csc(-c3c(C)c(C)nn(C)c3=O)n2)ccc1OC(F)F | . | . | . | -26.0%
O=C(CSCc1ccc(Cl)cc1)N/N=C/c1c(Cl)cccc1Cl | -4.0% | -21.7% | -13.5% | -11.5%
O=C(NCCCN1CCOCC1)c1cccc(S(=O)(=O)N2CCc3ccccc32)c1 | 9.4% | . | . | -25.6%
O=C1CCC2CN3CCc4c([nH]c5ccccc45)C3CC2C1 (stereo not given) | -13.6% | . | . | ?
CCOC(=O)c1nn(-c2ccc(OCC)cc2)c2nc(CC(C)C)c(C#N)c(=O)n12 | -7.0% | 50.1µM* | -7.4% | 0.0%
CCOc1cc(/C=C(/C#N)C(=O)Nc2ccc(OC)cc2)ccc1OCc1ccc(C(=O)O)cc1 | 26.7µM* | -14.2% | 1.8% | -20.5%
COCCn1c(SCc2cnc(-c3ccccc3)s2)nnc1-c1ccncc1 | 26.7µM* | -20.6% | -6.1% | -17.9%
